Assay results: publication PMC7862700, “An all-to-all approach to the identification of sequence-specific readers for epigenetic DNA modifications on cytosine”

Assays:
Experiment in all cases: DAPPL (digital affinity profiling via proximity ligation, sequencing); 10 mM Tris-HCl pH 7.5, 50 mM NaCl, 1 mM DTT, 4% glycerol, room temperature, 30 min; GST-TFs on glutathione beads, 16-mer random dsDNA library, 0.1% formaldehyde crosslink after washing; high values mean tight binding
Settings in all cases: protein: recombinant; tags: N-terminal GST; dsDNA, one strand shown
ELF1 = ELF1 (Homo sapiens, UniProt P32519 1-619)
Outline: (§1)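 A tag-only sample was pooled with DNA-barcoded human transcription factors that had been expressed in yeast as GST fusions and captured on glutathione beads. The pools were incubated for 30 min at room temperature with 200 nmole of a random double-stranded 16-mer DNA library in Tris/NaCl/DTT/glycerol buffer, then washed, crosslinked with 0.1% formaldehyde, proximity-ligated (BsaI/T4 ligase, 1 h, 37 °C), PCR-amplified and sequenced on an Illumina NextSeq500. Binding signal is each hexamer's read frequency for a factor divided by its frequency for the tag-only sample.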

FEV = target: T1, FEV (Homo sapiens, UniProt Q99581 1-238)
T1 sequence: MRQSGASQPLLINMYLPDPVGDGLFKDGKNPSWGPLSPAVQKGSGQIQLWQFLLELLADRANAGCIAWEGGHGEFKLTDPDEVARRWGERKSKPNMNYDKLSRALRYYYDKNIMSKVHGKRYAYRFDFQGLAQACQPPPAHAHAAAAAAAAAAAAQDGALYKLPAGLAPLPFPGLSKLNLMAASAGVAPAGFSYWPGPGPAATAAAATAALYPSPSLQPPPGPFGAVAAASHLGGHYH
Outline: as §1

ETV5 = ETV5 (Homo sapiens, UniProt P41161 1-510)
Outline: as §1

ELF4 = ELF4 (Homo sapiens, UniProt Q99607 1-663)
Outline: as §1

ETV2 = target: T2, ETV2 (Homo sapiens, UniProt O00321 1-342)
T2 sequence: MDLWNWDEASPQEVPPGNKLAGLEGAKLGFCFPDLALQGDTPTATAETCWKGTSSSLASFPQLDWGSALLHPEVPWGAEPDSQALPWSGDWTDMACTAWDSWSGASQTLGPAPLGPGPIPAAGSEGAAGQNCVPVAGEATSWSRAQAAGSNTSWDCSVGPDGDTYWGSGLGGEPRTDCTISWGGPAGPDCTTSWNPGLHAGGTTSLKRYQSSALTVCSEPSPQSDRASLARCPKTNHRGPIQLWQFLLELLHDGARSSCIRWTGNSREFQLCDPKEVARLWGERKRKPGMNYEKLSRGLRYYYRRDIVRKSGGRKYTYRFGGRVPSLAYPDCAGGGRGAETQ
Outline: as §1

ELF3 = target: T3, ELF3 (Homo sapiens, UniProt P78545 1-371)
T3 sequence: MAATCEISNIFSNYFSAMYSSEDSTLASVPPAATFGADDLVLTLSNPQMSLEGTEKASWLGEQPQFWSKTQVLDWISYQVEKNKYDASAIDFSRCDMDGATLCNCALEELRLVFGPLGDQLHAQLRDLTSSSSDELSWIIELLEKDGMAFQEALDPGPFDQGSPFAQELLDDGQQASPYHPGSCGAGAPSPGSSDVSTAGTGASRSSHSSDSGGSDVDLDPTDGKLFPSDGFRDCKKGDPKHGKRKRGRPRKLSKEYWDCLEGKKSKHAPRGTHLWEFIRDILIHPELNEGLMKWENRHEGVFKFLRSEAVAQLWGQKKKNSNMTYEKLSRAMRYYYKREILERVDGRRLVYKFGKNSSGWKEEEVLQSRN
Outline: as §1

ETV1 = ETV1 (Homo sapiens, UniProt P50549 1-477)
Outline: as §1

ERF = target: T4, ERF (Homo sapiens, UniProt P50548 1-548)
T4 sequence: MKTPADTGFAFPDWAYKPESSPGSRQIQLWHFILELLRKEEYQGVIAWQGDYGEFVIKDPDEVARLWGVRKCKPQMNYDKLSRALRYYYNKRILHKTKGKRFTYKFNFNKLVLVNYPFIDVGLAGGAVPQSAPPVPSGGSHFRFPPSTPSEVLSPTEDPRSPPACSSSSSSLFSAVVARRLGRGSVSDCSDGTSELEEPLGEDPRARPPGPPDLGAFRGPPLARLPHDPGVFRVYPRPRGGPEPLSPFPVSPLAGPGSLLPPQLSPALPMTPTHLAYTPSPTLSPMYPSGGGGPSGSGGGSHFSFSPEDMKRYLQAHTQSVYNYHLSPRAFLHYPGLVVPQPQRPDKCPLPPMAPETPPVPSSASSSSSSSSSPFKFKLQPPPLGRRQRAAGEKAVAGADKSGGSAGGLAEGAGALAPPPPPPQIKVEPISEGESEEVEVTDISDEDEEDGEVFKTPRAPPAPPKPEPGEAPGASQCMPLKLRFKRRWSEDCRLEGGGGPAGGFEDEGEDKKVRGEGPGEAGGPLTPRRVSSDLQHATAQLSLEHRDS
Outline: as §1

ETV3L = target: T5, ETV3L (Homo sapiens, UniProt Q6ZN32 1-361)
T5 sequence: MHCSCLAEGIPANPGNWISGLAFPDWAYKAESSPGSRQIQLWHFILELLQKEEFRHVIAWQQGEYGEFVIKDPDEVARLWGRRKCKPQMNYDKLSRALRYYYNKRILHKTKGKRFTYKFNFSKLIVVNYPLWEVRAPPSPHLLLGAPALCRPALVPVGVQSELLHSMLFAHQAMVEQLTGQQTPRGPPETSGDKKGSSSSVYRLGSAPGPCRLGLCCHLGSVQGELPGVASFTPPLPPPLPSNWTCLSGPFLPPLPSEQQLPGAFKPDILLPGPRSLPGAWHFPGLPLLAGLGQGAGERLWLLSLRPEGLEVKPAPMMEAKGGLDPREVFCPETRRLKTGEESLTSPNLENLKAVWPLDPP
Outline: as §1

ETV3 = target: T6, ETV3 (Homo sapiens, UniProt P41162-2 1-143)
T6 sequence: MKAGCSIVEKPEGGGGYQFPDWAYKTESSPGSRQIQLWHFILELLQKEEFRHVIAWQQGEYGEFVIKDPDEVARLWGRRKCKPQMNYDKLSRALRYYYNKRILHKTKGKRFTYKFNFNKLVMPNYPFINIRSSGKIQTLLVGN
Outline: as §1

GABPA = target: T7, GABPA (Homo sapiens, UniProt Q06546 1-454)
T7 sequence: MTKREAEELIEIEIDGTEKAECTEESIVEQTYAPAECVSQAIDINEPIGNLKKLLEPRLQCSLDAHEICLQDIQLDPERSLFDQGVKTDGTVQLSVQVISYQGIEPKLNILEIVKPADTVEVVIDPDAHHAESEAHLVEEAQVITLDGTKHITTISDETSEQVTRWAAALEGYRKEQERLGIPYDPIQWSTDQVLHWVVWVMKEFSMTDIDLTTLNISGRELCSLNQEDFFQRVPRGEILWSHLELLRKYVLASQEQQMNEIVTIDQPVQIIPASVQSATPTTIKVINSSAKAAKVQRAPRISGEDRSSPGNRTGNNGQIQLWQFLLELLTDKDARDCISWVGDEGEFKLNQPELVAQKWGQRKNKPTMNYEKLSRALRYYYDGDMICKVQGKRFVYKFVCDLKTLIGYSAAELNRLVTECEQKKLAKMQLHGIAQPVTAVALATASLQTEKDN
Outline: as §1

EHF = target: T8, EHF (Homo sapiens, UniProt Q9NZC4 1-300)
T8 sequence: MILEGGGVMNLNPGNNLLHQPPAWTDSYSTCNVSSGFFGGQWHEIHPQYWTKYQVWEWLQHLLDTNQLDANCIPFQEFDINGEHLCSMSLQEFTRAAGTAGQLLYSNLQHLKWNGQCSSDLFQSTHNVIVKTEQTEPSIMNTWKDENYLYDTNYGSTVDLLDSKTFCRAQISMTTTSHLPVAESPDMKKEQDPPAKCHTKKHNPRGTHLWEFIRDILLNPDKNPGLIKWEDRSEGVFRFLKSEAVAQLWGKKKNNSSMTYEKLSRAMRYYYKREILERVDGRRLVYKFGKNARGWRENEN
Outline: as §1

SPIB = SPIB (Homo sapiens, UniProt Q01892 1-262)
Outline: as §1

ELK4 = target: T9, ELK4 (Homo sapiens, UniProt P28324-2 1-405)
T9 sequence: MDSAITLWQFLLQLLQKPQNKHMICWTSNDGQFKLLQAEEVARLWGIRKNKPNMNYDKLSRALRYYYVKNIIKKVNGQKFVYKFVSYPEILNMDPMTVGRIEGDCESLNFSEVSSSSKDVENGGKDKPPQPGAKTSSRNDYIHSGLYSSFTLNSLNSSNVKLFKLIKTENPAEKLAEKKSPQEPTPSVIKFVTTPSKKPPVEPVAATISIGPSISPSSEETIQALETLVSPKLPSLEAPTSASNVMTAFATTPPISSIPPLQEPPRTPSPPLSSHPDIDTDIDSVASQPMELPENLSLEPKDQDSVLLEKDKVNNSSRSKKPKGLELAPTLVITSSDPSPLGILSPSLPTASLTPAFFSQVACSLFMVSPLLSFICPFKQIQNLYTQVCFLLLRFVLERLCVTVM
Outline: as §1

ETS2 = target: T10, ETS2 (Homo sapiens, UniProt P15036 1-469)
T10 sequence: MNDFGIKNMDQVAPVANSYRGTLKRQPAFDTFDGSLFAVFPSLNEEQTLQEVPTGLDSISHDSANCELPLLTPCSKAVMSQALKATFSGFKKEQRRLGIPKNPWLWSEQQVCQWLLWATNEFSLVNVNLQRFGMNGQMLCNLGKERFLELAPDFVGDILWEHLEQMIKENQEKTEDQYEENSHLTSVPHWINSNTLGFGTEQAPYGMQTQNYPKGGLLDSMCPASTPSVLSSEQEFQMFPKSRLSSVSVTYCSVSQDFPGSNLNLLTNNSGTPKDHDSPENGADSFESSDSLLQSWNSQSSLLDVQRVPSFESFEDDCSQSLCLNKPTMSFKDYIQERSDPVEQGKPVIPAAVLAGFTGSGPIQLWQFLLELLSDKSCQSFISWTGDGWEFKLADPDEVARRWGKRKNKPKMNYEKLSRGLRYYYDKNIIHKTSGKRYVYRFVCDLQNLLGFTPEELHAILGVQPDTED
Outline: as §1

SPDEF = target: T11, SPDEF (Homo sapiens, UniProt O95238 1-335)
T11 sequence: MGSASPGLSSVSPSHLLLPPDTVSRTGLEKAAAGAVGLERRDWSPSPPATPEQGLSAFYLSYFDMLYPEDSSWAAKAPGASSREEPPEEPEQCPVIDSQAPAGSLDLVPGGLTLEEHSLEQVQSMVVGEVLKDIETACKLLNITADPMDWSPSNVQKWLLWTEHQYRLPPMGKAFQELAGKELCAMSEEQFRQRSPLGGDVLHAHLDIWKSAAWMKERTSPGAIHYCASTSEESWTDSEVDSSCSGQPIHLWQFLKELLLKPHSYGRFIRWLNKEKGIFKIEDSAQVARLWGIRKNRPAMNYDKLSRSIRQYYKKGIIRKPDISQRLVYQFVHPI
Outline: as §1

ETV7 = target: T12, ETV7 (Homo sapiens, UniProt Q9Y603 1-341)
T12 sequence: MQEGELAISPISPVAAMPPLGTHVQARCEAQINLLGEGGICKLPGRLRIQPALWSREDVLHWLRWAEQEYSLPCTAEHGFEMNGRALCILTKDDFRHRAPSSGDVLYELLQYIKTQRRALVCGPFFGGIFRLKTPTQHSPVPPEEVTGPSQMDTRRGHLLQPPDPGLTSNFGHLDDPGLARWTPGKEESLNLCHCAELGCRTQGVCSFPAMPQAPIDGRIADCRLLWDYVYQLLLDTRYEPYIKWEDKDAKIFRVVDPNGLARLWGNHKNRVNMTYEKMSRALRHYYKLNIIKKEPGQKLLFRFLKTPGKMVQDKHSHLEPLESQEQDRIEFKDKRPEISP
Outline: as §1

ETV6 = ETV6 (Homo sapiens, UniProt P41212 1-452)
Outline: as §1

Chain of ETV5 (P41161 whole entry): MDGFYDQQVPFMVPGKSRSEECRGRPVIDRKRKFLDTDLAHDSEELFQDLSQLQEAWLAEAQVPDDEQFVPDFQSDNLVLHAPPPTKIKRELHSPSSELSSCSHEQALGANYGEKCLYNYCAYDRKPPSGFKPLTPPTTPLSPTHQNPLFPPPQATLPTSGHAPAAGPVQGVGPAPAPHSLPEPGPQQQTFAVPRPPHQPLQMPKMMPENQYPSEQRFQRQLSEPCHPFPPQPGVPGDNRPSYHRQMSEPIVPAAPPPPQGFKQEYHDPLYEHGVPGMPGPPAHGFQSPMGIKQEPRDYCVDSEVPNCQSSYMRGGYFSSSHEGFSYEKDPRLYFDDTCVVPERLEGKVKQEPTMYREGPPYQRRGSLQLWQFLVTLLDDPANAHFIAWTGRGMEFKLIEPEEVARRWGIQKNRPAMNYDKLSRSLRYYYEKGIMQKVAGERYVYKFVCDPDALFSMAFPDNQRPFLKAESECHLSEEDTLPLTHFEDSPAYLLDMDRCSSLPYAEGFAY
Chain of ETV1 (P50549 whole entry): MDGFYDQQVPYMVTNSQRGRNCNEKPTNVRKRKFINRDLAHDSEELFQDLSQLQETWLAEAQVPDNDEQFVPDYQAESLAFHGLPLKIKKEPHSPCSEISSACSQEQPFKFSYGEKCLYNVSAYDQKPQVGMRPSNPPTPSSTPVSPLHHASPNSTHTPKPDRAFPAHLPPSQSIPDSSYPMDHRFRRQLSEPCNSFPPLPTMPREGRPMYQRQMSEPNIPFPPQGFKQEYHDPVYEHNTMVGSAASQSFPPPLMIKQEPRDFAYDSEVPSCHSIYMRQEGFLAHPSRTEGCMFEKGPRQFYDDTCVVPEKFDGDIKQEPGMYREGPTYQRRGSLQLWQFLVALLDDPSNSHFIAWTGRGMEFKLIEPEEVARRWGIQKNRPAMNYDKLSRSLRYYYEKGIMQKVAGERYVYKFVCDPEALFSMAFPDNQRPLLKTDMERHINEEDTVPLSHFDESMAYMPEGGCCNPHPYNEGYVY
Chain of ELF4 (Q99607 whole entry): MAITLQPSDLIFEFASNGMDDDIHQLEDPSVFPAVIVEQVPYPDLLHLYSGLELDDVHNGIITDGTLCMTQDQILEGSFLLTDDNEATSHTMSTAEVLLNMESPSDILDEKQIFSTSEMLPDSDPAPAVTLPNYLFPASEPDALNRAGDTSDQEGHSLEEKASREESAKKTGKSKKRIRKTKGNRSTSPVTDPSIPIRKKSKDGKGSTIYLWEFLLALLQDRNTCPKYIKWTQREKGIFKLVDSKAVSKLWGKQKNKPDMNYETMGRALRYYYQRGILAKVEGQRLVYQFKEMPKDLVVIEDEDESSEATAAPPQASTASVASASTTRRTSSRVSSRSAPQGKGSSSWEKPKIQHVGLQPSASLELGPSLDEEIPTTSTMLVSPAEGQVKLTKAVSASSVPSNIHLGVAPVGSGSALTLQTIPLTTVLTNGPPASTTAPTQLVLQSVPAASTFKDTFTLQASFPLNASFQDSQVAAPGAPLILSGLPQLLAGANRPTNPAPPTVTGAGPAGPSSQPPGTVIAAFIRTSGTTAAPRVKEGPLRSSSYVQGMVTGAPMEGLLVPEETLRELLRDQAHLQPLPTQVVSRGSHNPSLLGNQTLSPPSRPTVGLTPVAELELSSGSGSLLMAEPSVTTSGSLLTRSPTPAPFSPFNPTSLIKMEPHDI
Chain of ELF1 (P32519 whole entry, the tested form may be a part): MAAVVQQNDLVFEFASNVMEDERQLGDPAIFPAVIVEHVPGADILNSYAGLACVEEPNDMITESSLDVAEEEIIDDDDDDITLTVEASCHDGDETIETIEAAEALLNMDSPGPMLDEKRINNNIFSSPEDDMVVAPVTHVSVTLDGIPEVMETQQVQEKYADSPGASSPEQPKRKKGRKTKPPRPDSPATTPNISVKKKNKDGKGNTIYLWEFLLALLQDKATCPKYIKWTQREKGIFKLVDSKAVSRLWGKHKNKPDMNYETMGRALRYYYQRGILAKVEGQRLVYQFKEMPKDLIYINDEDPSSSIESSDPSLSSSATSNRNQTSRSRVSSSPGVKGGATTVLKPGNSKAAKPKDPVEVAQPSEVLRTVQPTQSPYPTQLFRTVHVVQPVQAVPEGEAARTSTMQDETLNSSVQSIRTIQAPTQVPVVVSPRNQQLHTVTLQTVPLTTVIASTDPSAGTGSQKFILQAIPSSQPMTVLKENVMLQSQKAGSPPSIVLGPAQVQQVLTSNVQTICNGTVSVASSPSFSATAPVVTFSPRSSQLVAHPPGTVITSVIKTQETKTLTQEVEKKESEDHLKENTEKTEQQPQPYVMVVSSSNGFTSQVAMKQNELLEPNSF
Chain of SPIB (Q01892 whole entry): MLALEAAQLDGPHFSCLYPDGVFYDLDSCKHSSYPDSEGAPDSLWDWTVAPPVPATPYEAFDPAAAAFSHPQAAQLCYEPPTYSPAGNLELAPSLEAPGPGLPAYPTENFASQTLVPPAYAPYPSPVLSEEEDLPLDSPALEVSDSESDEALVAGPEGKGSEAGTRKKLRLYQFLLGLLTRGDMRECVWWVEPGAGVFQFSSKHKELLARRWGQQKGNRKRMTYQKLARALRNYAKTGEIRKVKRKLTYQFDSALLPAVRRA
Chain of ETV6 (P41212 whole entry): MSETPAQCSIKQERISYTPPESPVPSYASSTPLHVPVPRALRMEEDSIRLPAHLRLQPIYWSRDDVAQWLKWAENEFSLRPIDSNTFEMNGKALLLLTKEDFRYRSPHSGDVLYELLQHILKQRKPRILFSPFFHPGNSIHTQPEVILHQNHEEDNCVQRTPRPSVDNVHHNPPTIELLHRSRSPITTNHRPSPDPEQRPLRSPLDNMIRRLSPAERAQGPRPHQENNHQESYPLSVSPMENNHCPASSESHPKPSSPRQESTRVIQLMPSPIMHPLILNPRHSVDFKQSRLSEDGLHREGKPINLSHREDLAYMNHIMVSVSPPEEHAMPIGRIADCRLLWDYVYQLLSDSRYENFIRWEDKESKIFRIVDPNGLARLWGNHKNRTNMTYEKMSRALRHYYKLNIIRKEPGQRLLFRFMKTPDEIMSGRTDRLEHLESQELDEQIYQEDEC

Sequence | binding signal (ELF1) | binding signal (FEV) | binding signal (ETV5) | binding signal (ELF4) | binding signal (ETV2) | binding signal (ELF3) | binding signal (ETV1) | binding signal (ERF) | binding signal (ETV3L) | binding signal (ETV3) | binding signal (GABPA) | binding signal (EHF) | binding signal (SPIB) | binding signal (ELK4) | binding signal (ETS2) | binding signal (SPDEF) | binding signal (ETV7) | binding signal (ETV6)
GCACAC | 1.02 fold enrichment (6-mer frequency, TF over GST control) | 1.02 fold enrichment (6-mer frequency, TF over GST control) | 1.02 fold enrichment (6-mer frequency, TF over GST control) | 1.05 fold enrichment (6-mer frequency, TF over GST control) | 1.01 fold enrichment (6-mer frequency, TF over GST control) | 1.03 fold enrichment (6-mer frequency, TF over GST control) | 1 fold enrichment (6-mer frequency, TF over GST control) | 1.12 fold enrichment (6-mer frequency, TF over GST control) | 1.04 fold enrichment (6-mer frequency, TF over GST control) | 1.05 fold enrichment (6-mer frequency, TF over GST control) |  |  |  |  |  |  |  | 
GTAACC | 1.05 fold enrichment (6-mer frequency, TF over GST control) | 1.04 fold enrichment (6-mer frequency, TF over GST control) | 1.05 fold enrichment (6-mer frequency, TF over GST control) | 1.05 fold enrichment (6-mer frequency, TF over GST control) | 1.06 fold enrichment (6-mer frequency, TF over GST control) |  | 1.09 fold enrichment (6-mer frequency, TF over GST control) | 1.11 fold enrichment (6-mer frequency, TF over GST control) |  | 1.13 fold enrichment (6-mer frequency, TF over GST control) | 1.01 fold enrichment (6-mer frequency, TF over GST control) | 1.11 fold enrichment (6-mer frequency, TF over GST control) | 1.1 fold enrichment (6-mer frequency, TF over GST control) | 1.02 fold enrichment (6-mer frequency, TF over GST control) | 1.1 fold enrichment (6-mer frequency, TF over GST control) | 1.03 fold enrichment (6-mer frequency, TF over GST control) | 1.07 fold enrichment (6-mer frequency, TF over GST control) | 1.07 fold enrichment (6-mer frequency, TF over GST control)
